VDR inh: blocks the human vitamin D receptor | P11473 | VDR-SRC2-3 peptide fluorescence polarization, 2 h | Potency, µM, for inactives: max response, negative = inhibition, actives largely listed as inhibitors | 400,000 compounds, 0.93% hits | AID 504847; further: potency means the concentration at half of the fitted maximal effect
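Measured by FP: displacement of SRC2-3 coactivator peptide from VDR by library compounds, following a two-hour ambient incubation.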
PI4K2A inh: inhibitors of human PI4K2A; Q9BTU6; purified PI4K2A, ADP-Glo luminescence, 1 h; hits give low values; activity change, negative = inhibition, % at 76.9 µM; 420,000 compounds, 0.13% hits; AID 1346378; in the data active means activity change below about -50%; inconclusive means mostly about -30% to -49%;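 further: -100% = wells without enzyme as full effect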
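ADP-Glo luminescence measured ADP generated by PI4K2A enzyme (4 ug/mL before mixing) with 1.2 mM PI substrate (pre-mix) and 300 microM ATP (pre-mix). Tris pH7.5 buffer with MgCl2, Triton X-100; 1 h reaction at ambient temperature.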
KAT2A inh: inhibitors of human GCN5L2 histone acetyltransferase. GCN5L2 HAT assay, ThioGlo1 CoA-SH fluorescence. Q92830. Potency, µM (highest dose often 58.9 µM), for inactives: top-dose activity change, negative = inhibition, actives largely listed as inhibitors. AID 504327. 390,000 compounds, 0.21% hits; further: potency means the concentration at half of the fitted maximal effect
Target sequence (Q92830 whole entry, looked up): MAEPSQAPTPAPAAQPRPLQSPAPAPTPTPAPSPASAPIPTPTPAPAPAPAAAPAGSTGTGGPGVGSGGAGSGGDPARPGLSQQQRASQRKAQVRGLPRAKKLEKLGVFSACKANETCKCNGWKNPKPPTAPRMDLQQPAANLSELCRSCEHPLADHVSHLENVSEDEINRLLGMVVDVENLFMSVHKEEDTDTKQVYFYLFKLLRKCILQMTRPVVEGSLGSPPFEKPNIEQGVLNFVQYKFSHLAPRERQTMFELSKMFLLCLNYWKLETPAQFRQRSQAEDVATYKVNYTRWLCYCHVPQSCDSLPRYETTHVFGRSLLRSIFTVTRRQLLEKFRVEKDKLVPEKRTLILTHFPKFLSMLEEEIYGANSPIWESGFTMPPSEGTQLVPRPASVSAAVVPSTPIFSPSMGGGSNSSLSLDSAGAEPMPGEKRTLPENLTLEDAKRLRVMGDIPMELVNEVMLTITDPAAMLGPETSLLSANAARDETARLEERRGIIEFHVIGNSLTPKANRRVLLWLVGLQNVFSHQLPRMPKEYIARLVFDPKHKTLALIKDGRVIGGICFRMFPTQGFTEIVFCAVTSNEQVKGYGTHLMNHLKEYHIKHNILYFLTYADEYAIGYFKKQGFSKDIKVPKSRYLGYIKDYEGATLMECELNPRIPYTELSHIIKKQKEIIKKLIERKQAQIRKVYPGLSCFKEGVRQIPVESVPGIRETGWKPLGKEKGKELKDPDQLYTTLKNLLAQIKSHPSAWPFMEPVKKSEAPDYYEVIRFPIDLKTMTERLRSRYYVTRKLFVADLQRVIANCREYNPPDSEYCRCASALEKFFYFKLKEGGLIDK
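Enzyme at 20nM final was mixed with library compounds for 15 min at room temperature. Peptide H3(1-25) at 75uM, acetyl-CoA at 70uM and ThioGlo1 at 50uM were then added. Plates were read immediately and after 20 min (Ex340nm/Em540nm).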
PLK1 PBD inh: PLK1 (human) polo-box domain binding inhibition; 360,000 compounds, 2.8% hits; AID 720504; Plk1 PBD binding of FITC phosphopeptide, fluorescence polarization; Potency, µM, for inactives: max response, negative = inhibition, most hits filed as inhibitors; P53350; further: potency means the concentration at half of the fitted maximal effect; series mostly up to about 57 µM; nearly all actives have a fitted effect of over 65% in size
GLS inh: blocks human kidney-isoform glutaminase activity | GLS enzymatic activity, qHTS titration | Potency, µM (highest dose often 45.5 µM), without a hit: at the top dose activity change, negative = inhibition, hits mostly inhibitors | 410,000 compounds, 0.21% hits; further: potency means the concentration at half of the fitted maximal effect
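Assay buffer: 45 mM KH2PO4 pH 8.2, 0.02% Tween-20. hKGA acts on L-glutamine (1 mM solution added); product glutamate is reported by an oxidase/peroxidase Amplex Red coupling, with fluorescence taken at baseline and 30 min.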
An asterisk follows results filed as active; u = inconclusive; x = no result given. Most compounds without a hit are left out; they make up all but 3.1% or so of the library. Unless noted, the call rests on the fitted dose curve; in most records, active means well fitted curve in the direction sought with a large enough effect; inconclusive means small, poorly fitted or top-dose-only effect, or another doubt; inactive means no such curve, though single readings can be large; an effect the other way counts as inactive or inconclusive. Unless noted, on the % scale 0 is the no-effect control and ±100 the full control effect.

SMILES | VDR inh | PI4K2A inh | KAT2A inh | PLK1 PBD inh | GLS inh
O=C(O)c1cnc(-c2ccccc2)nc1Sc1ccccc1 | 4.4% | 1.7 | -2.8% | u | 9.6%
CCn1nnc(NC(=O)CSc2ccc(Cl)cc2)n1 | -4.1% | -5.4 | -15.9% | 26.7µM* | u
c1ccc(OCc2nnc3n2N=C(c2ccccc2)CS3)cc1 | u | 4.5 | u | 7.52µM* | 2.5%
CCCCCOc1ccc(C2C(C(=O)c3ccc(C)o3)=C(O)C(=O)N2c2cc(C)on2)cc1 (stereo unspecified) | 70.8µM* | -1.8 | -8.6% | u | 0.8%
CCOC(=O)CSc1nc(-c2ccccc2)ns1 | u | 4.9 | -5.8% | 3.36µM* | u
O=C(NCC(O)CO)c1c(I)c(C(=O)NCC(O)CO)c(I)c(N(CCO)C(=O)CO)c1I (stereo unspecified) | x | -5.3 | x | x | x
CN1CC2(Cc3cc([N+](=O)[O-])ccc31)C(=O)OC(C)(C)OC2=O | -13.3% | x | x | x | x
COC(=O)c1ccccc1S(=O)(=O)C(C)(C)C | u | 3.0 | 1.6% | 23.8µM* | u
Cc1cccc(-c2nsc(SCC(=O)N3CCCC3)n2)c1 | 4.8% | -8.5 | 6.5% | u | -0.8%
NC(=O)C1CCCN(C(=O)c2ccc3c(c2)NC(=O)CS3)C1 (stereo unspecified) | -7.9% | 4.9 | -4.5% | 3.5% | -8.3%
NC(=O)CC(NSc1ccccc1[N+](=O)[O-])C(=O)O (stereo unspecified) | u | -8.2 | -0.7% | 3.77µM* | 22.6%
CCc1cc(C(=O)Nc2sc(C)c(CC)c2C#N)no1 | 79.4µM* | 4.6 | -15.0% | x | 1.0%
N#Cc1c2c(c(=S)n(-c3ccccc3)c1N)CCCC2 | -17.4% | -4.2 | -11.4% | 2.67µM* | 2.0%
CC(=O)OCCCNc1cc(SCc2ccco2)c2nonc2c1[N+](=O)[O-] | 79.4µM* | u | 35.3% | u | 6.5%
CCOC(=O)CSC1=C(C#N)C(=O)NC(c2ccc(OC)cc2)S1 (stereo unspecified) | u | -13.5 | u | 11.9µM* | 5.9%
Clc1ccc(-c2cc3ccccc3nc2N2CCCC2)cc1 | 4.4% | -5.1 | -6.7% | -8.8% | -13.6%
CC(C)CNc1cccc2c1S(=O)(=O)N(Cc1cn(Cc3cccc(F)c3)nn1)Cc1ccccc1O2 | x | 0.3 | x | x | x
CC(C)C[C@@H]1COc2cc(Br)ccc2S(=O)(=O)N1Cc1cn(CCC2OCCCO2)nn1 | x | -1.2 | x | x | x
COc1ccc(NC(=O)COC(=O)/C=C/C(=O)OCC(=O)Nc2ccc(OC)c(Cl)c2)cc1Cl | -8.0% | 3.8 | -3.5% | -5.8% | 4.7%
CCOC(=O)/C(=C/c1ccc(F)cc1)NC(C)=O | -18.0% | -15.6 | 0.1% | 4.3% | -3.6%
O=C1NN(c2ccc(F)cc2)C(=O)/C1=C/c1cccs1 | u | -5.7 | -11.1% | -27.6% | 94.9%
CCOC(=S)N/C(=N\S(=O)(=O)c1ccc(C)cc1)c1ccccc1 | -12.5% | -6.6 | -6.2% | 23.8µM* | 5.3%
COC(=O)c1cc(S(=O)(=O)NCCN2CCN(c3ccccc3F)CC2)c[nH]1 | -19.8% | 0.0 | -2.3% | 21.2µM* | -8.8%
Cc1ccc(-c2cc(-c3ccccc3Cl)c(C#N)c(N)n2)o1 | -9.4% | 0.4 | u | u | 30.3%
CNc1nc(OCC(F)(F)F)nc(N2CCOCC2)n1 | -16.6% | 9.2 | x | 6.7µM* | -10.2%
SMILES | VDR inh | PI4K2A inh | KAT2A inh | PLK1 PBD inh | GLS inh
C=CCOc1ccccc1/C=c1\sc2nc(=O)c(C)nn2c1=O | 70.8µM* | 2.5 | -12.6% | u | -15.0%
COc1ccc(Cn2c(O)c(C=Nc3ccccc3C(=O)O)c3ccccc3c2=O)cc1 | -9.9% | -5.1 | u | u | 2.3%
CCOC(=O)n1c(=O)n(Cc2ccccc2Cl)c2ccccc21 | -2.4% | -0.8 | 4.8% | -1.4% | -0.6%
CCOc1ccc2nc(NC(=O)c3nc(SC(C)C)ncc3Cl)sc2c1 | 2.9% | -0.5 | -7.1% | x | -1.5%
CCC(=O)N1CCc2cc(Br)c(S(=O)(=O)N3CCC(C(=O)NCCCOC(C)C)CC3)cc21 | x | -1.7 | x | x | x
Fc1ccc(-c2cc(-c3nnc4sc(-c5cccs5)nn34)[nH]n2)cc1 | x | 3.5 | x | x | x
Fc1ccc(C(NCCc2ccc(Cl)cc2)c2nnc(-c3ccccc3Cl)o2)cc1 (stereo unspecified) | 8.5% | -3.6 | -7.7% | x | 16.4%
O=C(c1ccc(Cl)c(S(=O)(=O)NCc2ccco2)c1)N1CCN(c2ccccc2F)CC1 | -10.4% | 0.1 | 0.0% | 26.7µM* | 11.7%
CC(C)(C)NC(=O)CSc1nccn1Cc1ccccc1 | -12.3% | -1.6 | 3.55µM* | -9.8% | -4.7%
CC(=O)Oc1c(Br)cc(N(C(C)=O)S(=O)(=O)c2ccccc2)c2ccccc12 | -6.4% | u | -9.4% | 26.7µM* | 9.9%
[O-]/[N+](=C/c1ccc(F)cc1)c1ccccc1 | u | -4.7 | 26.7% | -21.5% | 1.8%
COc1ccc(NC(=O)CSc2nc(-c3ccco3)nc3cc(=O)[nH]n23)cc1Cl | -4.3% | 0.9 | -22.3% | 18.9µM* | -18.3%
CC(C)Cn1cc(C(=O)N2CCN(c3cccc(Cl)c3)CC2)c2c3ccccc3n(C)c2c1=O | -5.5% | 0.5 | -16.1% | x | -0.7%
CCOc1ccc(N(CC(=O)Nc2c(C)n(C)n(-c3ccccc3)c2=O)S(=O)(=O)c2cccc3cccnc23)cc1 | x | 4.8 | x | x | x
CN(C)/C=N/C(=S)Nc1cc(Cl)cc(Cl)c1 | -6.7% | 0.8 | 6.7% | -12.4% | 0.2%
CCc1cccc(NC(=O)CSCc2nc3sc(C)c(C)c3c(=O)[nH]2)c1 | -1.2% | -6.1 | 0.5% | -7.7% | 5.7%
O=[N+]([O-])c1ccc2c(c1)N([O-])C1(CCCCC1)[N+]2=O | u | -13.6 | -19.4% | 11.9µM* | 2.9%
C#CCCC(=O)c1ccccc1/C=[N+](\[O-])c1ccccc1 | -9.9% | -5.2 | 0.9% | -29.3% | 0.2%
COc1cc([N+](=O)[O-])ccc1NC(=S)Nn1cnnc1 | u | -2.4 | -17.6% | 9.47µM* | 3.4%
CCN1C(=O)c2cccc3cccc1c23 | -10.4% | 3.6 | -13.3% | 21.2µM* | -5.8%
Cc1nc(N)sc1-c1csc(Nc2ccccc2)n1 | u | -5.2 | -2.3% | 26.7µM* | 19.3%
Cc1ccc(CC2SC(N)=NC2=O)cc1 (stereo unspecified) | -29.9% | -3.0 | 15.1% | -5.3% | 1.4%

Screening data (PubChem BioAssay)
